High-throughput results as filed in PubChem BioAssay.
HEK293 tox – cytotoxic in the GLP-1 receptor inverse agonist counter-screen; HEK293 cAMP-luciferase reporter cells, luminescence, 24 h; Potency, µM (doses to about 38.3 µM), for inactives: at the top dose activity change, negative = inhibition, usual class: inhibitors; hit rate 0.13% among 410,000;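 further: loss of luciferase light is scored as toxicity; potency means the concentration at half of the fitted maximal effect; on the % scale 0 is the no-effect control and ±100 the full control effect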
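1536-well qHTS counterscreen of the MLSMR; 200 cells/uL, 12 h pre-incubation, 23 nL cpd, 24 h at 37 deg C 5% CO2, luciferase detection reagent, 12 min RT, luminescence. Inhibition = undesired.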
RXFP1 antagonist – RXFP1 (human) relaxin receptor antagonism; Q9HBX9; HEK293-RXFP1, relaxin-stimulated cAMP HTRF, 30 min; hits give low values; activity change, negative = inhibition, % at 57.5 µM; hit rate 0.59% among 350,000; AID 1259400;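 active means activity change of -60% or lower, but not beyond a set lower limit; inconclusive means change between -60% and -40%, or beyond the set limit; inactive means change above -40%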; further: on the % scale 0 is the no-effect control and ±100 the full control effect
TSHR antag – blocks TSH signaling through the human TSH receptor. P16473. TSHR-expressing cells, TSH-stimulated cAMP HTRF, 2 h; hits give low values. activity change, negative = inhibition, % at 11.5 µM. hit rate 0.2% among 330,000. AID 504810;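 active means activity change below a set negative limit, meaning inhibition stronger than a set level, cut at about -70% in these data; inconclusive means activity change between two set negative limits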; further: on the % scale 0 is the no-effect control and ±100 the full control effect
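Antagonism was scored as loss of TSH-driven cAMP in TSHR cells, stimulated with 4nM TSH (EC80) for 2 hours at 37 deg C and detected by homogeneous HTRF competition immunoassay.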
NPSR antag – antagonists of human neuropeptide S receptor cAMP signaling | AID 1461 | hit rate 1% among 220,000 | Potency, µM (top dose mostly 38.3 µM), without a hit: top-dose activity change, negative = inhibition, most hits filed as inhibitors | CHO-NPSR cells, cAMP TR-FRET, antagonist mode; further: potency means the concentration at half of the fitted maximal effect; on the % scale 0 is the no-effect control and ±100 the full control effect; nearly all actives have a fitted effect of over 50% in size
Target sequence (Q6W5P4 whole entry, looked up): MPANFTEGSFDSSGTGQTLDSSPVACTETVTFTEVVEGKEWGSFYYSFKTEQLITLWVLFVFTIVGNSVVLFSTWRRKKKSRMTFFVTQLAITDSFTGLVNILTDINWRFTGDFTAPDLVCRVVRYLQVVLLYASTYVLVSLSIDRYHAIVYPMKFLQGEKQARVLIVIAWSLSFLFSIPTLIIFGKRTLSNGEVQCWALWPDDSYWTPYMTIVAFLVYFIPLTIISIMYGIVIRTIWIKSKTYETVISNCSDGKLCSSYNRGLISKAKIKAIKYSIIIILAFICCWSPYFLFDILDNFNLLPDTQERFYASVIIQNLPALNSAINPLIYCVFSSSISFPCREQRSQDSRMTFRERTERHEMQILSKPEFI
RXFP1 ag – RXFP1 (human) receptor agonism | Potency, µM (doses to about 57.5 µM), for the others: at the top dose activation, most hits filed as activators | hit rate 0.3% among 370,000 | HEK293T-RXFP1 cAMP TR-FRET, 30 min; response scale: percent of porcine relaxin response, buffer zero | AID 2676 | Q9HBX9; further: potency means the concentration at half of the fitted maximal effect; on the % scale 0 is the no-effect control and ±100 the full control effect; nearly all actives have a fitted effect of over 60% in size
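HEK293T cells stably expressing RXFP1 were pretreated with the PDE4 inhibitor Ro 20174, exposed to compounds for 30 min at 37C, lysed, and cAMP was read by TR-FRET. Data normalized to buffer (basal) and 29 nM porcine relaxin (100%).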
PTHR1 ag – agonists of human PTHR1 parathyroid hormone receptor. Q03431. HEK293 GP2 PTHR1 cells, GloSensor cAMP luminescence, 1 h. Potency, µM (top dose mostly 115 µM), without a hit: top-dose activation, usual class: activators. hit rate 0.075% among 410,000; further: potency means the concentration at half of the fitted maximal effect; nearly all actives have a fitted effect of over 55% in size
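HEK-293-derived GP2 cells expressing PTHR1 and a GloSensor cAMP reporter, 3,000/well, plated overnight, given luciferin plus IBMX (each 0.5 mM as added) for 1 h at 37 °C, then compound for 1 h at 37 °C. Luminescence was read after 15 min at room temperature.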
Starred values were filed as active, the others as inactive; i = inactive; ? = inconclusive; . = no result given; [ ] = remark or other dose. This is one part of a sample in which hits are shown more often than they occur. Unless noted, the call rests on the fitted dose curve; in most records, active means well fitted curve in the direction sought with a large enough effect; inconclusive means small, poorly fitted or top-dose-only effect, or another doubt; inactive means no such curve, though single readings can be large; an effect the other way counts as inactive or inconclusive.

SMILES | HEK293 tox | RXFP1 antagonist | TSHR antag | NPSR antag | RXFP1 ag | PTHR1 ag
COc1ccc(O)c(/C=N/Nc2nc(Nc3ccccc3)nc(-n3nc(C)cc3C)n2)c1 | -41.6% | 2.8 | -29.0 | 1.26µM* | 1.2% | -5.9%
COc1cccc(CN2CC(C(=O)N(C)Cc3ccc(C)cc3)CCC2=O)c1 (stereo not drawn) | -6.7% | 10.4 | -7.8 | . | -1.6% | -4.4%
CCC(CC)c1nn2c(N)c(/C=C3\C(C)=Nc4ccccc43)c(=O)nc2s1 | ? | -68.6* | -19.5 | -16.7% | -1.0% | -19.6%
O=C(O)CSc1cccc[n+]1[O-] | -1.6% | -11.4 | . | -2.4%[46.1 µM] | 1.1% | i
Cc1cc(OC(C)C(=O)N(Cc2ccc(N(C)C)cc2)Cc2ccco2)ccc1Cl (stereo not drawn) | 4.5% | -15.5 | . | . | -2.6% | -36.7%
O=C(NCc1ccccc1)c1sc(=S)n2c1[nH]c(=O)c1ccccc12 | -22.7% | 10.9 | -78.7* | -6.9%[46.1 µM] | 0.8% | -16.8%
Cc1nc2c(C(=O)NCc3ccc4c(c3)OCO4)cnn2c(C)c1Cc1ccc(F)cc1Cl | -17.3% | -12.8 | 11.9 | 10µM* | 3.4% | i
COc1cccc(CNC(=O)CSC2=Nc3ccccc3C3=NC(C(C)C)C(=O)N23)c1 (stereo not drawn) | 2.9% | -1.6 | . | . | 3.3% | i
CCOc1ccc(CC(=O)N/N=C/c2cccnc2)cc1OCC | -29.6% | 5.5 | 43.2 | . | -0.8% | i
O=C(NCc1ccc(Cl)cc1)C1CCCN(c2cnccn2)C1 (stereo not drawn) | 0.7% | 9.0 | 3.8 | . | 0.4% | -22.0%
O=C(CCCn1c(=S)[nH]c2ccsc2c1=O)NC1CCCCC1 | -6.7% | ? | 3.8 | . | 12.8% | i
COc1ccc(CN2CCC(N(CCc3ccccc3)Cc3ccccc3)CC2)c(OC)c1 | ? | ? | 6.0 | 7.94µM* | -0.5% | -55.8%
Cc1ccc(NS(=O)(=O)c2ccc3c(c2)CCN3C(=O)C2CC2)c(C)c1 | -2.9% | . | . | . | 4.0% | -40.8%
Cc1oc(C)c2c(=O)ccc3c(c12)OC(N)=C(C#N)C3c1ccccc1Cl (stereo not drawn) | 76.3% | 12.4 | -10.8 | 10µM* | 1.1% | i
COc1ccc2[nH]c3c4c(ccc3c2c1)C(=O)C=CC4=O | 7.94µM* | ? | -32.6 | ? | -2.4% | -8.4%
Cc1cc(C)c(S(=O)(=O)/N=C2\C=C(Nc3ccc(C(=O)O)cc3)C(=O)c3ccccc32)c(C)c1 | -21.0% | -7.6 | -48.3 | . | -1.7% | -27.8%
Cc1nccn1CC(O)COc1ccccc1 (stereo not drawn) | -4.8% | -0.8 | 3.5 | -0.9%[46.1 µM] | 0.3% | i
O=C(O)[C@H](O)c1ccccc1 | . | 5.6 | . | . | . | .
Cn1c(=O)c2c(ncn2CCC(=O)N/N=C/c2ccccc2)n(C)c1=O | 0.0% | 15.0 | 6.8 | -7.5%[7.67 µM] | ? | i
CS(=O)(=O)c1nc(-c2cccs2)cc(C(F)(F)F)n1 | . | . | -37.6 | 3.16µM* | 5.2% | .
Cc1ccc(-c2ccc3nnc(SCC(=O)NCC4CCCO4)n3n2)cc1 (stereo not drawn) | -8.4% | 11.4 | 25.7 | 11.1% | 25.1µM* | -0.9%
CCOC(=O)c1cc(S(=O)(=O)Nc2c(C)cc(C)cc2C)[nH]n1 | 7.4% | . | . | . | 6.7% | i
O=[N+]([O-])c1ccc(-c2csc(N/N=C/c3cccnc3)n2)cc1 | -12.4% | 2.9 | 4.1 | 2.8% | -0.6% | -7.5%
Cc1ccc(S(=O)(=O)N2CCCC2C(=O)Nc2ccc(Br)cc2)cc1 (stereo not drawn) | -10.0% | -29.0 | . | . | -0.6% | -92.6%
Cc1ccc(-c2ccc(/C=N/NC(N)=S)o2)cc1 | ? | -24.7 | -10.1 | 6.31µM* | 3.3% | i
SMILES | HEK293 tox | RXFP1 antagonist | TSHR antag | NPSR antag | RXFP1 ag | PTHR1 ag
Cc1cccc(NC2=C/C(=N/S(=O)(=O)c3cccs3)c3ccccc3C2=O)c1 | -27.8% | 16.5 | 15.7 | 5.01µM* | -1.5% | -34.1%
C=C(CN(C)C)C(=O)c1cc(C)ccc1C | ? | -108.8* | . | . | . | -28.0%
Cc1sc(NC(=O)c2ccco2)c(C(c2cccnc2)N2CCC(C)CC2)c1C (stereo not drawn) | -27.9% | -30.1 | -29.0 | 12.6µM* | 2.7% | -23.2%
CC(C)(C)C(=O)Nc1sc(-c2ccccc2)cc1C(=O)O | -12.9% | -0.7 | -16.2 | 12.6µM* | 5.7% | -31.0%
CN(C)c1ccc(N=Nc2nccs2)cc1 | 11.2µM* | 0.0 | . | . | . | -37.8%
COc1ccc(CC(=O)N/N=C/c2cccnc2)cc1OC | -5.9% | 6.6 | 6.1 | . | 31.6µM* | -80.4%
N#C/C(=N\Nc1ccc(Cl)cc1)C(=O)c1ccccc1 | ? | -16.3 | -47.6 | 12.6µM* | -0.9% | -29.7%
CN1c2ccccc2C(C)(C)[C@]12C=Cc1cc(O)ccc1O2 | -25.7% | -26.9 | -15.9 | 12.6µM* | -0.6% | -19.9%[57.5 µM]
CCCC(C(=O)Nc1cc(S(=O)(=O)N2CCOCC2)ccc1OC)c1ccccc1 (stereo not drawn) | 3.4% | -6.1 | 3.2 | . | -0.8% | i
NC(=O)c1cc(S(=O)(=O)NCc2ccc(F)cc2)cs1 | -18.0% | -10.0 | -131.6* | . | -2.0% | i
O=C(Nc1cccnc1Cl)c1ccc(Cl)cc1 | -3.1% | -63.2* | -3.1 | . | 0.7% | -22.9%
COc1ccccc1CNc1ccc(-c2nc(-c3ccccn3)no2)cc1[N+](=O)[O-] | 3.0% | . | . | . | -2.7% | -23.6%
CC(CC1c2ccccc2CCc2ccccc21)CN(C)C (stereo not drawn) | . | -26.9 | . | . | . | .
Cc1ccccc1Cc1c(C)nc2c(C(=O)NCc3ccc4c(c3)OCO4)cnn2c1C | -11.6% | -21.9 | 1.1 | ? | 4.8% | i
c1cnc2cc3c(cc2n1)C1CNCC3C1 | . | -7.7 | . | . | . | .
COc1cc(C)c(C(=O)CC(=O)c2c(C)cc(OC)cc2C)c(C)c1 | -16.3% | -65.7* | . | . | . | -11.9%
Cc1[nH]c2ccccc2c1C(=O)COC(=O)c1ccccc1O | 8.3% | -19.8 | -1.8 | . | . | -25.1%
